Bioassay records: PubChem, several laboratories
SKKanGAS inh: S. pyogenes SKKanGAS growth inhibitors in kanamycin, primary screen, streptokinase expression inhibitor project, SKKanGAS strain, BacTiter-Glo luminescence | 6 h | inhibition, % at 7.5 µM | actives 1.3% (n = 300,000) | AID 1662, 2009;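 active means mean replicate score, as percent of positive control median, at least 50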;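 further: strain carries kanamycin resistance gene driven by streptokinase promoter and grows in 40 µg/ml kanamycin; loss of luminescence reflects streptokinase promoter inhibition or plain growth inhibition; 0% = median of DMSO wells and 100% = positive control at its reference dose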
tim23-1 inh: growth inhibitors of tim23-1 mutant yeast, primary screen, luminescence, uHTS; S. cerevisiae tim23-1 growth, BacTiter-Glo luminescence, 24 h; inhibition, % at 20 µM; actives 1.3% (n = 330,000); AID 463212, 2010;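 active means growth inhibition of the mutant yeast at or above 50%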;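 further: temperature-sensitive mutant grown at 25 °C; plate controls were DMSO-treated mutant yeast for no effect and medium wells lacking yeast for full effect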
tim10-1 inh: growth inhibitors of tim10-1 mutant yeast, primary screen, luminescence, uHTS | AID 463190, 2010 | inhibition, % at 20 µM | S. cerevisiae tim10-1 ts strain growth, BacTiter-Glo, 24 h | actives 2.2% (n = 330,000);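 active means inhibition of at least 40%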;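 further: mutant grown at 25 °C; 0% = DMSO wells with yeast and 100% = wells holding no yeast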
NALP1 yeast inh: NALP1 inflammasome inhibitors in reconstituted yeast, colorimetric, S. cerevisiae, triplicate retest; S. cerevisiae NALP1/ASC/caspase-1 growth, X-gal OD620, 72 h; inhibition, % at 10 µM; actives 0.61% (n = 280,000); in the data active means inhibition mostly above about 24%, no sharp cut-off; inactive means mostly below about 32%
TIM10 inh: growth inhibitors of isogenic TIM10 control yeast, primary screen, counter-screen for tim10-1 yeast inhibitor project, luminescence, uHTS. S. cerevisiae TIM10 strain growth, BacTiter-Glo luminescence, 24 h. actives 1.4% (n = 330,000). inhibition, % at 10 µM. AID 463195, 2010;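 active means inhibition of 40% or more at the single tested concentration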;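 further: wild-type TIM10 isogenic control strain grown at permissive 25 °C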
PfHsp90 yeast 2: growth inhibition of PfHsp90-expressing yeast, primary screen, antimalarial PfHsp90 inhibitor project, S. cerevisiae, BacTiter-Glo luminescence, single point, set 2. actives 0.32% (n = 310,000). inhibition, % at 9.4 µM. BacTiter-Glo ATP, 48 h; yeast lacking PDR1 and PDR3 efflux regulators. AID 504621, 2011;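 active means every replicate shows inhibition above about 80%, whatever the replicate mean, limit read from the data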;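 further: 0% = DMSO neutral controls and 100% = 20 µM radicicol positive controls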
TIM10 conf: growth inhibitors of wild-type TIM10 yeast, confirmation, counter-screen for tim10-1 synthetic lethality project, single concentration, luminescence, S. cerevisiae. shares compounds with TIM10 inh. S. cerevisiae tim10 strain growth, BacTiter-Glo luminescence, 24 h. inhibition, % at 10 µM. actives 63% (n = 4,600);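 active means inhibition of yeast growth at or above a set limit in either of two replicates at 10 µM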;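 further: this counterscreen used the strain with wild-type TIM10; 0% = yeast with DMSO and 100% = medium wells lacking yeast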
* marks the source's active call; other numbers are inactive results; ? = inconclusive; nt = not tested or not shown; ! = not active in a repeat. This is a sample that favours compounds with a hit; in the whole collection about 4.8% have one here.

SMILES | SKKanGAS inh | tim23-1 inh | tim10-1 inh | NALP1 yeast inh | TIM10 inh | PfHsp90 yeast 2 | TIM10 conf
O=C(CC12CC3CC(CC(C3)C1)C2)N/N=C\c1ccc[nH]1 | 5.8 | 36.1 | 31.8 | 26.5 | 46.2* | 5.9 | 34.4*
CC(C)(C)NC(=O)C(c1cccs1)N(CC1CCCO1)C(=O)c1ccc(-c2ccccc2)[nH]1 (stereo unspecified) | 3.1 | 32.7 | 25.3 | 12.2 | 41.7* | 0.9 | -10.6
CCOC(=O)Nc1cccc(NC(=O)c2cc(OC)cc(OC)c2)c1 | -16.4 | 48.9 | 22.5 | -55.1 | 41.3* | 17.9 | 11.4
CCOCCCNC(=O)CCn1ccc2cc(S(=O)(=O)N3CCCC3)ccc21 | -1.0 | -7.8 | -3.1 | 26.4 | 6.3 | 3.7 | nt
CCc1cccc(C)c1NC(=O)COC(=O)c1c2c(nc3ccccc13)/C(=C\c1cccs1)CCC2 | 15.0 | 16.8 | 10.0 | 6.5 | 5.2 | -15.8 | nt
O=C(Oc1ccc2[nH]cc(CCN3C(=O)c4ccccc4C3=O)c2c1)c1ccco1 | -14.5 | 30.3 | 31.3 | 27.6 | 43.4* | nt | 39.0*
COc1ccc2cc3[n+](cc2c1OC)CCc1cc2c(cc1-3)OCO2 | 6.5 | 12.0 | 39.1 | 12.2 | 51.0*! | -3.4 | 30.2
CCCCC(=O)NCCc1ccc(S(N)(=O)=O)cc1 | 2.6 | -4.0 | 5.8 | -5.5 | -12.9 | -2.0 | nt
Fc1cccc(/C=N/n2c(C3CCCCC3)n[nH]c2=S)c1 | 4.9 | 25.6 | 26.2 | 0.8 | 44.1* | -21.3 | 37.5*
O=C1CC(c2ccccc2)SC(N(c2ccccc2)c2ccccc2)=N1 (stereo unspecified) | 5.1 | 26.1 | 25.1 | 20.7 | 32.8 | 11.6 | nt
CCNS(=O)(=O)c1ccc(NC(=O)c2ccc(Cn3cc([N+](=O)[O-])cn3)o2)cc1 | 3.7 | 8.7 | -7.5 | 20.6 | 47.0* | 3.9 | 3.1
O=C(c1ccc(Cn2c(=S)[nH]c3ccccc3c2=O)cc1)N1CCN(c2ccccn2)CC1 | 20.5 | 30.4 | 20.1 | 0.5 | 72.9* | nt | 3.5
O=Cc1ccc(OCCCOc2cccc3cccnc23)cc1 | -13.0 | 36.0 | 38.7 | 21.1 | 14.2 | -7.8 | nt
COc1ccccc1CN(Cc1nc2ccccc2c(=O)[nH]1)C(=O)Nc1ccccc1C | -4.1 | 26.5 | 24.7 | 7.3 | 13.2 | -2.8 | nt
O=C(CSc1nnc(-c2cccs2)n1CC1CCCO1)c1cc2ccccc2o1 (stereo unspecified) | 6.0 | 19.2 | 30.6 | -7.7 | 41.1* | ? | -26.2
Cc1cc(NS(=O)(=O)c2cccc([N+](=O)[O-])c2)no1 | 8.0 | 6.5 | 7.8 | 4.6 | 6.7 | 6.3 | nt
CSc1ccc(/C=C/C(=O)Nc2ccccc2)cc1 | nt | 33.7 | 4.1 | 2.9 | 38.6 | 30.8 | nt
O=C(COC(=O)c1cnc(Cl)c(Cl)c1)NCc1ccc2c(c1)OCO2 | 2.3 | -4.7 | 10.5 | -1.9 | 1.4 | -26.1 | nt
O=C(Nc1ccc2nc(-c3ccco3)[nH]c2c1)c1ccco1 | 3.1 | 41.3 | 17.5 | 3.4 | 53.6* | nt | 36.9*
Cc1ccc(S(=O)(=O)CCc2nnc(NC(=O)C3CCCO3)s2)cc1 (stereo unspecified) | 6.8 | 42.1 | 23.2 | 0.0 | 7.2 | 1.4 | nt
O=C(NCCc1ccccc1)c1cccc(NC(=O)C2CCCCC2)c1 | nt | nt | nt | nt | nt | 10.8 | nt
CCOc1ccc(S(=O)(=O)Nc2cccc(Cl)c2)cc1 | -2.8 | 48.2 | 28.8 | nt | 48.7* | -0.6 | 42.7*
Cc1ccc(/C=C/C(=O)N2CCN(S(=O)(=O)c3c(C)c(C)cc(C)c3C)CC2)o1 | 10.6 | 30.2 | 26.1 | 43.0 | 40.9* | -26.0 | -17.8
N#Cc1c(N2C(=O)C3C4C=CC(C4)C3C2=O)sc2c1CCC2 (stereo unspecified) | 3.2 | 13.7 | 13.1 | 8.3 | 5.1 | 3.6 | nt
O=C(Oc1ccc2c(=O)c(Cl)coc2c1)c1cccnc1 | -9.7 | -26.9 | -12.1 | 12.2 | 45.1* | 7.9 | -13.2
SMILES | SKKanGAS inh | tim23-1 inh | tim10-1 inh | NALP1 yeast inh | TIM10 inh | PfHsp90 yeast 2 | TIM10 conf
Fc1ccc(NC(=S)NN=C2CCCCCC2)cc1 | -2.5 | 31.3 | 34.2 | 5.8 | 44.7* | 1.2 | 20.9
COc1ccc(NC(=O)Nc2cc3oc4ccccc4c3cc2OC)cc1 | 7.2 | 3.7 | 19.9 | 17.0 | 20.3 | 16.8 | nt
Cc1ccc(S(=O)(=O)N2CCc3ccccc3C2CN2C(=O)c3ccccc3C2=O)cc1 (stereo unspecified) | 1.1 | 29.7 | 23.2 | 26.3 | 42.8* | 0.7 | 29.4
CN(c1ccccc1)C(c1ccc(F)cc1)c1nnnn1C1CCCC1 (stereo unspecified) | -2.3 | 37.2 | 31.8 | 43.5 | 45.4* | nt | 31.4*
Cc1oc(-c2ccccc2F)nc1CN1CCC(C(=O)NCc2cccs2)CC1 | -4.7 | 14.6 | 2.7 | 14.5 | -0.2 | nt | nt
Cc1c(CC(=O)NCC(=O)O)c(=O)oc2cc3occ(-c4ccccc4)c3cc12 | 4.5 | 11.9 | 14.3 | 16.8 | -10.7 | -0.9 | nt
COc1ccc(C(=O)O/N=C(/c2cccs2)C(C)(C)C)cc1 | -3.4 | 10.8 | -5.0 | 8.7 | -10.4 | -19.6 | nt
COC(=O)[C@@](C)(O)C1(C(=O)SC(C)(C)C)CC1 | 7.8 | 16.6 | 15.3 | nt | 11.2 | -16.4 | nt
Cc1c(C)c2ccc(OC(C)C(=O)N3C[C@H]4C[C@@H](C3)c3cccc(=O)n3C4)c(C)c2oc1=O (stereo partly specified) | -2.3 | -4.0 | -12.7 | -6.3 | 59.3* | 23.4 | -7.0
Cc1ccc2ccc(C3C(=O)c4ccccc4C3=O)nc2c1 | -2.3 | 27.3 | 12.5 | nt | 61.3* | -14.2 | 66.5*
O=[N+]([O-])CC(c1ccccc1)c1c[nH]c2ccccc12 (stereo unspecified) | 10.3 | 38.8 | 18.6 | nt | 44.7* | nt | 54.8*
COc1cc(/C=C(/C#N)C(=O)NCCCc2ccccc2)ccc1OCC(=O)O | -1.8 | -9.8 | -8.7 | 9.1 | -7.6 | 2.9 | nt
CSc1ccc2c(c1)N(CCC1CCCCN1C)c1ccccc1S2 (stereo unspecified) | 11.0 | 17.0 | 23.0 | 50.1* | 52.5* | -5.7 | 29.1
CS(=O)(=O)c1sc(C#N)c2c1C(=O)CC(c1ccccc1)C2 (stereo unspecified) | 2.5 | -12.5 | 21.4 | -12.2 | 42.4* | -59.4 | 42.3*
Oc1ccccc1CNc1cnc2ccccc2c1 | -3.5 | 10.4 | 13.0 | 1.3 | 8.9 | -7.7 | nt
Cc1ccc(S(=O)(=O)Nc2ccc3c(c2)C(=O)N([C@H](C)CO)C[C@H](C)[C@@H](CN(C)C(=O)Nc2ccc4c(c2)OCO4)O3)cc1 | nt | 9.7 | -7.8 | nt | 1.9 | 4.4 | nt
CCS(=O)(=O)c1ncc(Cl)c(C(=O)Nc2ccc(S(=O)(=O)N(C)c3ccccc3)cc2)n1 | -51.7 | 31.7 | 27.0 | 15.8 | 5.9 | 4.2 | nt
